Screening data (PubChem)
Giardia kill – kills Giardia lamblia; Giardia lamblia trophozoite viability; activity change, % at 7.66 µM, hits read low; actives 0.15% (n = 340,000); in the data active = activity change below about -80%; inconclusive = between about -30% and that limit;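 note: parasites exposed to compound for two days anaerobically before the ATP read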
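Trophozoite viability was measured as ATP-dependent luminescence, read 15-30 min after reagent addition. Before that, parasites at 100 cells/well were exposed to compounds for 48 h, anaerobically, at 37 deg C.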
B2AR arrestin – beta2AR (human) beta-arrestin recruitment activity | beta-arrestin recruitment to beta2AR, cell-based reporter | Potency, µM (highest dose often 46.1 µM), actives largely listed as activators | P07550 | actives 0.02% (n = 330,000); active = well fitted activation curve with a large enough effect; inconclusive = small, poorly fitted or top-dose-only effect; note: nearly all actives have a fitted effect of over 65% in size
Target sequence (P07550 whole entry, looked up): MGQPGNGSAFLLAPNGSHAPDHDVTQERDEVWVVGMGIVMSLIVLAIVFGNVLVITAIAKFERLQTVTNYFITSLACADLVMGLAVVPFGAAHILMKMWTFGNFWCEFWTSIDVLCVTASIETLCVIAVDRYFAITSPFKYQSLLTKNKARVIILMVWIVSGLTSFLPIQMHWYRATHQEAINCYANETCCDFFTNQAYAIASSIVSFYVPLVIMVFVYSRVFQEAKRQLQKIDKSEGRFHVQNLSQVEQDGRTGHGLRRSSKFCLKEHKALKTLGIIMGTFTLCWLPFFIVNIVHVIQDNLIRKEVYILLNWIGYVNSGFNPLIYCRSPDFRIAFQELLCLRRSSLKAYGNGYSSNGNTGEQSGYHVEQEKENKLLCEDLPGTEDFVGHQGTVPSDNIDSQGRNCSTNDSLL
DRD3 antagonist – antagonists of human D3 dopamine receptor. D3R cells, DiscoveRx beta-arrestin luminescence, antagonist mode; stronger effect = lower value. max response, negative = inhibition, %. actives 2.5% (n = 360,000). AID 652054; in the data active = max response below about -50%; inconclusive = no clear call, values can overlap the other calls
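Cells plated overnight at 1500 cells/well, then exposed to library compounds with dopamine controls for 90 minutes at 37 degrees C. DiscoveRx reagent added for 30–60 minutes at room temperature; luminescence read, quantitative HTS format.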
D3 ag – activates the human D3 dopamine receptor. P35462. D3R DiscoveRx beta-arrestin cells, luminescence, 90 min. max activation, %. actives 0.58% (n = 410,000). AID 652048; in the data active = max activation above about 30%
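Agonist mode: compounds and dopamine controls were applied to plated cells for 90 min at 37 degrees C after an overnight attachment at 1500 cells/well. Luminescent read-out followed 30 - 60 minutes at room temperature with DiscoveRx detection reagent.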
Numbers stand for hits. The list is not random: actives were taken first. Their share in the collection is about 2.8%.

Screening CS(=O)(=O)c1ccc(C(=O)NC2CCOC2=O)cc1 (stereo not drawn) returned Giardia kill inactive, B2AR arrestin inactive, DRD3 antagonist inactive and D3 ag 32.
COc1ccc(C(CCN2CCCC2)c2c(OC)cc(OC)c3c(-c4ccccc4)cc(=O)oc23)cc1 (stereo not drawn) was read as Giardia kill inactive, B2AR arrestin inactive, DRD3 antagonist inactive and D3 ag inactive.
Screening CSc1ccc(CCNc2ncnc3onc(-c4ccc(Cl)cc4)c23)cc1 returned D3 ag inactive.
For CO/N=C(\C(=O)N[C@@H]1C(=O)N2C(C(=O)O)=C(CSc3nc(C)c(CC(=O)O)s3)CS[C@H]12)c1csc(N)n1 the results were D3 ag inactive.
`O=C(Cn1nc(-c2ccccc2)ccc1=O)NCCN1CCN(c2cccc(Cl)c2)CC1` gave Giardia kill inactive, B2AR arrestin inactive, DRD3 antagonist -60 and D3 ag inactive.
Screening O=C(Cn1c(=O)n(Cc2ccc(F)cc2)c(=O)c2sc3ccccc3c21)NCc1ccccc1 returned D3 ag inactive.
For Cc1cc(/C=C\c2ccc3cc(N(C)C)ccc3[n+]2C)c(C)n1-c1ccccc1 the results were Giardia kill inactive, B2AR arrestin inactive, DRD3 antagonist -61 and D3 ag inactive.
`CCOC(=O)c1ccc(NC(=O)CCn2ccc(C)n2)cc1` gave D3 ag inactive.
CCN1C(=NCCc2ccccn2)N[C@@H](c2cccc(C(F)(F)F)c2)C(C(=O)OC)=C1C was read as Giardia kill inactive, B2AR arrestin inactive, DRD3 antagonist -53 and D3 ag inactive.
Screening COc1ccc(C(CCN2CCCC(C)C2)c2c(OC)cc(OC)c3c(C)cc(=O)oc23)cc1 (stereo not drawn) returned Giardia kill inactive, B2AR arrestin inactive, DRD3 antagonist -89 and D3 ag inactive.
CCCCC(c1nnnn1CCOC)N1CCN(CC)CC1 (stereo not drawn) was read as Giardia kill inactive, B2AR arrestin inactive, DRD3 antagonist -68 and D3 ag inactive.
Screening Cc1cccc(C)c1-n1nnnc1C(c1ccccc1)N1CCN(C/C=C/c2ccccc2)CC1 (stereo not drawn) returned DRD3 antagonist -133 and D3 ag inactive.
For COc1ccccc1CNC(=O)CCCn1nc(C)c2sc3ccccc3c2c1=O the results were D3 ag inactive.
COc1ccc(-c2cnn3c4c(c(C)nc23)CCN4C(C)C)cc1OC was read as Giardia kill inactive, B2AR arrestin inactive, DRD3 antagonist inactive and D3 ag 40.8.
Screening Cn1sccc1=O returned Giardia kill inactive, B2AR arrestin inactive, DRD3 antagonist -71 and D3 ag inactive.
`COCCOC(=O)c1c(-c2ccccc2)c(-c2ccccc2)nn(C)c1=O` gave D3 ag inactive.
COc1ccc(Br)cc1S(=O)(=O)N(CC(=O)N1CCOCC1)c1ccccc1 was read as Giardia kill inactive, B2AR arrestin inactive, DRD3 antagonist -120 and D3 ag inactive.
Screening CC1(C)CC(=O)c2sc(NC(=O)c3ccccc3)nc2C1 returned B2AR arrestin inactive.
`CCC(c1nnnn1Cc1ccccc1)N(Cc1ccccc1)Cc1cc2cc(C)ccc2[nH]c1=O` (stereo not drawn) gave Giardia kill inactive.
`Cn1cccc1-c1cc(C(=O)N/N=C/c2ccc(F)cc2)[nH]n1` gave Giardia kill inactive, B2AR arrestin inactive, DRD3 antagonist -82 and D3 ag inactive.
CC(=O)c1ccc(OC2(C)CCN(Cc3ccc4ccccc4c3)C2)cc1 (stereo not drawn) was read as DRD3 antagonist inactive and D3 ag inactive.
`CCN1C(=O)[C@@H]2[C@H](C1=O)[C@@H]1C(=O)Nc3ccccc3C(=O)N1[C@@H]2c1cccc(OC)c1` gave Giardia kill inactive, B2AR arrestin inactive, DRD3 antagonist inactive and D3 ag inactive.
For Clc1cccc(CNCCCSc2ncccn2)c1 the results were Giardia kill inactive, B2AR arrestin inactive, DRD3 antagonist -52.0 and D3 ag inactive.
Screening COc1ccc(-c2cc(C(=O)NC(Cc3cc4ccccc4[nH]3)C(=O)O)c(C)o2)cc1OC (stereo not drawn) returned Giardia kill inactive, B2AR arrestin inactive, DRD3 antagonist inactive and D3 ag 36.
For O=C(c1ccc(NC2=NC3CS(=O)(=O)CC3S2)cc1)N1CCN(c2ccc(F)cc2)CC1 (stereo not drawn) the results were Giardia kill inactive, B2AR arrestin inactive, DRD3 antagonist inactive and D3 ag inactive.
Screening O=P(O)(O)C(O)(Cc1cnc2ccccn12)P(=O)(O)O returned D3 ag inactive.
For Cc1ccc(Nc2cc(C)c3ccc(O)cc3n2)cc1C the results were Giardia kill inactive, B2AR arrestin inactive, DRD3 antagonist -56.6 and D3 ag inactive.
Screening O=S1(=O)[C@H]2C[C@@H]3C=C[C@@]2(CN1Cc1cccc(Cl)c1)O3 returned Giardia kill inactive, B2AR arrestin inactive, DRD3 antagonist inactive and D3 ag inactive.
COc1cnc(-c2ccccn2)nc1Oc1ccc(Cl)c2ccccc12 was read as Giardia kill inactive, B2AR arrestin inactive, DRD3 antagonist -94 and D3 ag inactive.
For CCC(=O)N1CCN(c2ccc(NC(=O)c3ccc([N+](=O)[O-])o3)cc2Cl)CC1 the results were Giardia kill -92, B2AR arrestin inactive, DRD3 antagonist inconclusive and D3 ag inactive.
For CN(C(=O)c1ccoc1)c1ccccc1I the results were Giardia kill inactive.
Screening CCOC(=O)c1c(NC(=O)CSc2ncccn2)sc2c1CCN(Cc1ccccc1)C2 returned Giardia kill inactive, B2AR arrestin inactive, DRD3 antagonist -81.0 and D3 ag inactive.
Screening CCn1nc(C)cc1-c1nnc(SCC(=O)Nc2ccccc2)n1CCCOC returned Giardia kill inactive, B2AR arrestin inactive, DRD3 antagonist inactive and D3 ag inactive.
CCN1CCN(c2ccc(NC(=O)c3ccc([N+](=O)[O-])o3)cc2Cl)CC1 was read as Giardia kill inconclusive, B2AR arrestin inactive, DRD3 antagonist -72 and D3 ag inactive.
For CN(C)C(=O)CNC(=O)Cc1ccccc1 the results were D3 ag inactive.
`CC1(Oc2ccc(Cl)cc2)CCN(Cc2ccc(OC(F)(F)F)cc2)C1` (stereo not drawn) gave DRD3 antagonist inactive and D3 ag inactive.
For COc1ccc(C2CC(=O)c3cnc(NC(=O)c4ccccc4)nc3C2)cc1OC (stereo not drawn) the results were Giardia kill inactive, B2AR arrestin inactive, DRD3 antagonist inactive and D3 ag inactive.
Screening Cc1ccc(C)c(OCCn2cc(C(=O)c3ccco3)c3ccccc32)c1 returned D3 ag inactive.
CSc1ccc(CN2CCC(C)(Oc3ccccc3)C2)cc1 (stereo not drawn) was read as DRD3 antagonist -97 and D3 ag inactive.
Screening Cc1c(N=NC2=C(O)CCCC2=O)c(=O)n(-c2ccccc2)n1C returned Giardia kill inactive, B2AR arrestin inactive, DRD3 antagonist -83 and D3 ag inactive.
O=C(Cc1ccc(-c2ccccc2)cc1)NCCS(=O)(=O)N1CCN(c2cccc(Cl)c2)CC1 was read as D3 ag inactive.
CCOc1ccc(Nc2ncnc3c2c(-c2ccccc2)cn3-c2cccc(C)c2)cc1 was read as D3 ag inactive.
